In PubChem BioAssay AID1159580 (chemical genetic matrix, 2015):
In all, about 5,500 compounds went through this assay and about 2,000 (36%) were called active. Not shown: some 18% with an inconclusive outcome. Cut-off read from the data, not from the text of the source: active = normalized growth mostly below about 0.91 (no sharp cut-off); inconclusive = no clear call, values can overlap the other calls; inactive = mostly above about 0.92. Some of the results follow.

Assay: chemical genetic growth profiling, strain panel (AID 1159580);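 note: tested at 20 µM; growth read once vehicle control cultures reached saturation at 30 °C; 1 = growth at the plate median or of vehicle wells; lower values mean less growth of the strain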
Details: S. cerevisiae deletion strains, growth OD

Measured: normalized growth

COc1ccc2c(c1O)-c1cccc3c1[C@@H](C2)N(C)CC3
inactive: locus YAL013W, strain DEP1, stronger effect = lower value 0.986 | locus YAL040C, strain CLN3, stronger effect = lower value 0.995 | locus YCL061C, strain MRC1 (second series), stronger effect = lower value 1.01 | locus YDR363W, strain ESC2, stronger effect = lower value 0.994 | locus YER002W, strain NOP16, stronger effect = lower value 1.01 | locus YGR078C, strain PAC10, stronger effect = lower value 1.05 | locus YGR229C, strain SMI1, stronger effect = lower value 1.02 | locus YJR075W, strain HOC1, stronger effect = lower value 1 | locus YMR263W, strain SAP30, stronger effect = lower value 0.994 | locus YMR307W, strain GAS1, stronger effect = lower value 1.02 | locus YNL128W, strain TEP1, stronger effect = lower value 1.01 | locus YNL175C, strain NOP13, stronger effect = lower value 1.02 | locus YNL197C, strain WHI3, stronger effect = lower value 1.02 | locus YNL224C, strain SQS1, stronger effect = lower value 1.01 | locus YNL322C, strain KRE1, stronger effect = lower value 0.985 | locus YOR083W, strain WHI5 (second series), stronger effect = lower value 0.972 | locus YPL055C, strain LGE1, stronger effect = lower value 0.989 | locus YPL241C, strain CIN2, stronger effect = lower value 1.01
